Source: PubChem BioAssay (NMMLSC)
Rows were chosen to be rich in hits. Some 0.93% of all compounds tested hit in one or more screens of this group.
LAP4 TOR yeast = alters LAP4-GFP fluorescence in TOR pathway yeast screen; 320,000 tested, 0.34% active; GFP response vs DMSO, % at 10 µM; S. cerevisiae LAP4-GFP multiplex, flow cytometry GFP, 3 h; median GFP as percent of DMSO wells;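 active = GFP response vs DMSO above a set limit, about the screen mean plus 3 SD, cut at about 150% in these data; inconclusive = under 70 cell events counted for the yeast strain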
AGP1 TOR yeast = alters AGP1-GFP fluorescence in TOR pathway yeast screen | 320,000 tested, 0.02% active | S. cerevisiae AGP1-GFP multiplex flow cytometry, 3 h; GFP as percent of DMSO wells | AID 2066 | GFP response vs DMSO, % at 10 µM;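 active = GFP response relative to DMSO above a set limit, near screen average plus 3 SD, cut at about 150% in these data; inconclusive = fewer than 70 cells counted for the yeast strain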;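 also: median GFP channel fluorescence of the gated AGP1 strain per well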
MEP2-GFP yeast = modulators of TOR pathway MEP2-GFP in S. cerevisiae. AID 2016. 330,000 tested, 0.51% active. S. cerevisiae MEP2-GFP strain, flow cytometry GFP, 3 h; 100% = DMSO control level. GFP response vs DMSO, % at 10 µM;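 active = GFP response versus DMSO above a set limit, roughly screen mean plus 3 SD, cut at about 180% in these data; inconclusive = fewer than 70 cells counted for a yeast strain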;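 also: median GFP fluorescence of the barcode-gated MEP2-GFP cells per well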
RPL19A-GFP yeast = yeast TOR pathway RPL19A-GFP modulation; S. cerevisiae RPL19A-GFP strain, flow cytometry, 3 h; stronger effect = lower value; percent response vs DMSO, % at 10 µM; 330,000 tested, 0.3% active;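 active = percent response vs DMSO below 50%; inconclusive = fewer than 70 events counted for the yeast strain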;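 also: median channel GFP fluorescence of the barcoded RPL19A-GFP strain; ratio of sample median GFP to plate DMSO average so 100% = DMSO; lower means less RPL19A-GFP as with rapamycin TOR inhibition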
CIT2-GFP yeast = alters CIT2-GFP fluorescence in TOR pathway yeast screen; S. cerevisiae CIT2-GFP strain, flow cytometry, 3 h; 100 means same as DMSO wells; GFP response vs DMSO, % at 10 µM; 320,000 tested, 0.065% active; AID 2029;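 active = GFP response relative to DMSO above a set limit, near the screen mean plus 3 SD, cut at about 150% in these data; inconclusive = Fewer than 70 cells measured for a yeast strain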;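 also: ratio of well median GFP fluorescence to mean of DMSO wells on the plate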
An asterisk follows results filed as active; ? = inconclusive; . = no result shown; + = active, no number; [ ] = another dose, or the depositor's remark.

SMILES	LAP4 TOR yeast	AGP1 TOR yeast	MEP2-GFP yeast	RPL19A-GFP yeast	CIT2-GFP yeast
O=C(CCNS(=O)(=O)c1ccc(Cl)cc1)NCc1cccnc1	118	?	252*[may fluoresce violet]	29*[may fluoresce violet]	?
N#C/C(=C/c1ccc(N2CCOCC2)o1)c1ccc(Cl)cc1	161*	86	96	95	101
O=C(COC(=O)C1CC(=O)N(Cc2ccccc2)C1)Nc1cccc([N+](=O)[O-])c1 (stereo unspecified)	99	95	98	95	90
COc1ccc(C(=O)NCc2ccc3c(c2)OCO3)cc1S(=O)(=O)N1CCCC1	95	102	94	99	107
CCN1/C(=C/c2ccc3cc(C)ccc3[n+]2CC)Sc2ccccc21	605*[may fluoresce green]	238*[may fluoresce green]	+[may fluoresce green]	321	+[may fluoresce green]
CSc1cccc(NC(=O)C2CCCN(S(=O)(=O)c3cccs3)C2)c1 (stereo unspecified)	?	?	?	16*[may fluoresce violet]	?
O=C1NC[C@@H](c2ccccc2)OC(=O)[C@@H](Cc2ccc(F)cc2)C/C=C\C[C@@H]1CC(=O)N(CCO)Cc1ccccc1	102	102	97	97	92
COc1ccc(C(=O)/C(=C/O)N=Nc2ccc(F)cc2)cc1	172*	96	99	94	77
O=S(=O)(Nc1nc2c(s1)CCCC2)c1ccc2ccccc2c1	94	99	97	96	104
Cc1oc(-c2cccc(Cl)c2)nc1CN1CCC(C(=O)NCCCN2CC(C)CC(C)C2)CC1 (stereo unspecified)	75	?	190*[may fluoresce violet]	17*[may fluoresce violet]	?
CCN1CCCC1CNCc1cc(OC)c(OC)c(OC)c1 (stereo unspecified)	109	106	106	102	108
CC(=O)NC(CC(=O)NNC(=O)c1cc2ccccc2cc1O)c1ccccc1 (stereo unspecified)	100	105	106	105	102
O=C(/C=C/c1cccc([N+](=O)[O-])c1)c1ccco1	147	85	91	88	84
COC(=O)c1ccccc1NC(=O)c1cc(-c2cccs2)on1	107	97	98	97	98
O=C(CSc1n[nH]c(=O)n1Cc1ccccc1)Nc1ccc(F)c(F)c1F	104	21	780*[may fluoresce violet]	47*[may fluoresce violet]	?
COc1ccccc1C1C2=C(CC(C)(C)CC2=O)N(CC(=O)O)C2=C1C(=O)CC(C)(C)C2	92	77	239*	54	94
CN1c2ccsc2/C(=N/Nc2ccc(F)cc2)CS1(=O)=O	151*	103	98	95	95
O=C(O)c1ccc(SCc2cnc(Cl)s2)cc1	179*	123	140	111	82
C[C@H](CO)N1C[C@H](C)[C@@H](CN(C)S(=O)(=O)c2ccccc2)Oc2c(NC(=O)NC3CCCCC3)cccc2C1=O	115	103	98	96	99
O=S(=O)(c1ccc(SCCOc2ccc(Cl)cc2)nc1)N1CCCC1	100	95	93	98	93
N#Cc1c(-c2ccccc2)nc2n1CCS2	120	?	96	42*[may fluoresce violet]	?
OC(CN1CCOCC1)CN1CCOCC1	73	?	226*[may fluoresce violet]	64	?
Cc1cccc(/N=C/c2c(O)ccc3oc4c(c23)CCCC4)n1	84	94	92	101	97
CSc1nc(-c2ccc(C)cc2)nc(N)c1C#N	93	92	95	94	83
Cc1cc(C)n(C(=O)/C(C#N)=N\Nc2ccccc2[N+](=O)[O-])n1	183*	105	134	94	90
SMILES	LAP4 TOR yeast	AGP1 TOR yeast	MEP2-GFP yeast	RPL19A-GFP yeast	CIT2-GFP yeast
Cc1ccc(CCCNC(=O)C2CCC(=O)N(Cc3cccc(F)c3)C2)cc1 (stereo unspecified)	93	105	104	103	106
CCOC(=O)c1cc2c(=O)n3ccccc3nc2n(CCOC)c1=NC(=O)C(C)(C)C	117	111	331*	57	114
COC(=O)[C@H](Cc1ccccc1)NC(=O)c1ccc2ccccc2n1	85	90	93	96	89
Cc1cc(NC(=O)CSC2=Nc3ccccc3C3=NC(Cc4ccccc4)C(=O)N23)n[nH]1 (stereo unspecified)	86	18	266*[may fluoresce violet]	52	?
O=C(O)c1ccccc1C(=O)Nn1cnnc1	99	100	110	103	105
Cc1c(C(=O)Nc2ccccc2)cnn1-c1ccccc1	155*	127	137	95	77
COc1ccc(C2(c3ccc(OC)cc3)NC(=O)N(CC(=O)Nc3ccccc3C(F)(F)F)C2=O)cc1	94	97	102	103	92
COc1ccccc1CNC(=O)CN(C)CC(=O)Nc1ccc(F)c(F)c1F	80	78	104	109	83
COC(=O)Nc1ccc(S(=O)(=O)N(CCO)CC(F)(F)C(F)F)cc1	86	88	96	89	96
O=C(CCNS(=O)(=O)c1ccccc1)N1CCN(C(c2ccccc2)c2ccccc2)CC1	72	91	95	103	103
O=C1CCC([N+](=O)[O-])C(c2ccc(Cl)cc2)N1 (stereo unspecified)	?	?	?	43*[may fluoresce violet]	?
CC(Nc1cc(C)cc(C)c1)=[N+](C)CCNS(=O)(=O)c1ccc(Cl)cc1	101	114	108	92	152*[may fluoresce green]
Nc1ccccc1SCC(=O)Nc1ccc2c(c1)OCCO2	92	96	97	95	95
O=C(/C=C/c1ccccc1Cl)c1ccc(O)cc1	.	98	101	99	85
CCn1c(SCC(=O)N2CCOCC2)nc2oc3c(Cl)cc(Cl)cc3c(=O)c2c1=O	102	19	186*[may fluoresce violet]	62	?
C/C(=N\NC(=O)c1ccc(Cl)c(Cl)c1)c1ccccn1	285*	109	133	137	109
N=c1ccn(CC(=O)c2ccc(-c3ccccc3)cc2)cc1	154*	106	101	89	109
COC(=O)Cc1n[nH]c(=O)c2ccccc12	76	?	299*[may fluoresce violet]	61	?
CC(C)(C)C(=O)/C=c1\[nH]c(=O)/c(=C\c2ccccc2F)s1	84	17	215*[may fluoresce violet]	91	?
O=c1c2ccccc2sn1-c1ccccc1	110	19	224*[may fluoresce violet]	63	?
Cc1cccn2c(=O)c3cc(C(=O)NCCN4CCOCC4)c(=N)n(CCCN4CCOCC4)c3nc12	87	14	224*[may fluoresce violet]	60	?
O=C(Nc1ccc(C2SCCS2)cc1)c1ccccc1	103	102	94	93	90
